# Sampled rows, rich in hits. Any-hit rate of the full collection: about 1.3%.
# RTF Ca sens act = cardiac RTF calcium sensitivity activators, primary screen, biochemical, IANBD-TnC fluorescence, EC20 calcium; IANBD-labeled TnC RTF fluorescence at EC20 calcium; 0% EC20 calcium, 100% full calcium; 340,000 compounds, 0.24% hits; activation, % at 7.2 µM; AID 493008, 2010;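 active means activation above the mean over all tested compounds plus 3 SD, cut at about 30% in these data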;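 further: rise in fluorescence read as greater calcium sensitivity of cardiac thin filaments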
# LANA-H2A inh = blockers of LANA interaction with H2A/H2B – biochemical, FP readout, HTS, primary screen | Protein LANA1 (Human herpesvirus 8 type P (isolate GK18)), Q9QR71 | cell-free LANA-H2A/H2B peptide, fluorescence polarization | inhibition, % (concentration not given with the values) | 320,000 compounds, 0.6% hits | AID 2629, 2010; in the data active means inhibition mostly above about 10%, no sharp cut-off; inactive means mostly below about 6.7%
# Target sequence (Q9QR71 whole entry, looked up): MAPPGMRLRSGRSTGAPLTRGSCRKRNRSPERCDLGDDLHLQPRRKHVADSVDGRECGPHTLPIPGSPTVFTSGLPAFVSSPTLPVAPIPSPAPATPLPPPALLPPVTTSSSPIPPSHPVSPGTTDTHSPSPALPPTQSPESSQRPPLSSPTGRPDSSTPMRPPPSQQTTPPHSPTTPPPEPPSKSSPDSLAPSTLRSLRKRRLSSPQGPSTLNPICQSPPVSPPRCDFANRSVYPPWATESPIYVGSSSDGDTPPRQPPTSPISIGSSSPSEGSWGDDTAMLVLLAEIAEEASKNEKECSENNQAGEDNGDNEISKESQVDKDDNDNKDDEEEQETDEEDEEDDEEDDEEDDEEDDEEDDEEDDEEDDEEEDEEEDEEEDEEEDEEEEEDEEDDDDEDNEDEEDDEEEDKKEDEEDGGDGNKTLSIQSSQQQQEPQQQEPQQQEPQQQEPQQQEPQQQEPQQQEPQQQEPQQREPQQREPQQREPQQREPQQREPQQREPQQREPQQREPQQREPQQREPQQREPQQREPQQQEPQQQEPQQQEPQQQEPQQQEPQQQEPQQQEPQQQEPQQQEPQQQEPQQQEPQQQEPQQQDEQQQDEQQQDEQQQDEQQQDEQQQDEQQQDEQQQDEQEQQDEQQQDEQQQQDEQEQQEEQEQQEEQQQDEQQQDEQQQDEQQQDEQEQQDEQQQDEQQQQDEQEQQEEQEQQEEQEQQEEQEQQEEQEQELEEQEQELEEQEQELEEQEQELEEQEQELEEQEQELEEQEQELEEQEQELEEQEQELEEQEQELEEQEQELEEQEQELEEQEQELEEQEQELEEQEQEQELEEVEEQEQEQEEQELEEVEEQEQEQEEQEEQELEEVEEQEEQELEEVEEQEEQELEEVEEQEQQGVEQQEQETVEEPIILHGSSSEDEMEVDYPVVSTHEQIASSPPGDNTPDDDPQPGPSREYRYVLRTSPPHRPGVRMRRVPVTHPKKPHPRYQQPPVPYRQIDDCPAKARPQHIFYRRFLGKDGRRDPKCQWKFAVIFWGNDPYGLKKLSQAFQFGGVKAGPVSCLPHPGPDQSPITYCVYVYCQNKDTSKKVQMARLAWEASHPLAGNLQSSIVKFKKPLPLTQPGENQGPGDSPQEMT
# eLon inh = inhibitors of E. coli Lon protease, primary screen, biochemical, fluorescence polarization | P0A9M0 | purified E. coli Lon protease | inhibition, % at 7.94 µM | 360,000 compounds, 0.42% hits | AID 602123, 2011; in the data active means inhibition above about 13%, passing the limit was not always enough;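 further: 0% = enzyme with probe and DMSO and 100% = no enzyme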
# C-LANA FP = inhibitors of KSHV C-LANA binding to DNA, primary screen, biochemical, fluorescence polarization, FAM-LBS DNA, MBP-C-LANA, single point; inhibition, % at 9 µM; 340,000 compounds, 0.078% hits; AID 504423, 2011;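 active means highest replicate inhibition at or above 60% at 9 µM, even if other replicates fall short; inactive means all replicates below 60% inhibition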;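 further: 0% = neutral control wells and 100% = 4 µM acridine orange control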
# Cardiac RTF inh = cardiac RTF calcium sensitivity inhibitors, primary screen, biochemical, IANBD-TnC fluorescence, EC70 calcium. IANBD-labeled cardiac RTF, Ca2+ fluorescence. 340,000 compounds, 0.12% hits. inhibition, % at 7.15 µM. AID 493244, 2011;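 active means inhibition above the mean inhibition of all tested compounds plus 3 SD, cut at about 17% in these data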;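 further: assay run at fixed EC70 calcium of 1.6 mM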
# Keap1-Nrf2 PPI = Keap1-Nrf2 protein-protein interaction inhibitors, primary screen, biochemical, fluorescence polarization, single point; Kelch-like ECH-associated protein 1 (Homo sapiens), Q14145; Keap1 Kelch-Nrf2 peptide fluorescence polarization, 1536-well; inhibition, % at 9.4 µM; 340,000 compounds, 0.15% hits; AID 504523, 2011; in the data active means inhibition above about 12%;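 further: human Keap1 Kelch domain with fluorescein labeled Nrf2 9mer peptide probe; 0% = neutral control wells and 100% = peptide positive control; higher means more block of Keap1 binding to Nrf2 peptide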
# * marks the source's active call; other numbers are inactive results; i = inactive; ? = inconclusive; . = not tested or not shown; + = active, no number; ! = not confirmed by another sample.
SMILES,RTF Ca sens act,LANA-H2A inh,eLon inh,C-LANA FP,Cardiac RTF inh,Keap1-Nrf2 PPI
COCCNC(=S)NNC(=O)c1ccco1,3,61*,1,1,-3,3
O=C(CC12CC3CC(CC(Br)(C3)C1)C2)NC1CCCC1,2,12*,3,2,11,-4
CC1Sc2ccc(S(=O)(=O)CCC(=O)N3CCN(c4cccc(Cl)c4)CC3)cc2NC1=O (stereo unspecified),2,30*,13,0,-5,4
COc1cccc(OCCOc2c(OC)cccc2OC)c1,-10,14*,-15,-1,-12,0
C=CCOc1ccc(C2C(C(=O)c3cccs3)=C(O)C(=O)N2c2nnc(C)s2)cc1 (stereo unspecified),44*,12,13,51,-43,0
CCOC(=O)CCCCC(=O)c1[nH]c(=O)[nH]c1C[n+]1ccc(C)cc1,-1,4,-3,1,-14,-1
C[C@@H]1C[C@H]2[C@@H]3C[C@H](F)C4=CC(=O)C=C[C@]4(C)[C@@]3(F)[C@@H](O)C[C@]2(C)[C@@]1(O)C(=O)COC(=O)C(C)(C)C,1,0,-9,1,8,-7
CCc1cc(-c2[nH]ncc2-c2ccc3c(c2)OCO3)c(O)cc1O,-9,-8.4*,-1,-1,-9,-1
Cc1nc(SCC(=O)NCC2CCCO2)c2cc(-c3ccccc3)sc2n1 (stereo unspecified),2,-2,8,-6,-14,-4
Nc1ncnc2c1ncn2[C@@H]1O[C@H](CNCC#Cc2ccccc2)[C@@H](O)[C@H]1O,-2,3,-8,5,-7,-6
C=CCNC(=S)Nc1ccc(Br)cc1F,1,13*,-6,-2,2,-3
Cn1ncc(Br)c1NC(=O)CSc1ccc(Cl)cc1,1,-5,8,-1,0,-2
O=C(CCN1CCCCO1)N1CCCC(N2CCN(c3ccc(F)cc3)CC2)C1 (stereo unspecified),-8,13*,1,-1,2,1
Cc1ccc(N(C)C(=O)CCS(=O)(=O)c2cc3c(cc2Cl)NC(=O)CO3)cc1,1,8,3,-1,-2,-4
CCOC(=O)C1=C(C)C/C(=N\NC(=O)c2ccccc2O)CC1,2,17*,3,2,3,-4
CC(=O)N(C)C[C@@H]1Oc2ncc(C#Cc3ccc(F)cc3)cc2C(=O)N([C@@H](C)CO)C[C@H]1C,.,.,-1,.,.,.
O=C(O)CCNC(=O)CCCn1nnc2ccccc2c1=O,0,92*,-8,0,2,3
COCCN(C(=O)CN1CCCc2ccccc21)c1c(N)n(Cc2ccccc2)c(=O)[nH]c1=O,61*,0,-18,24,-100,-4
NC(=S)NN=Cc1ccc(-c2ccc(S(=O)(=O)Nc3ncccn3)cc2)o1,-5,.,4,73*,2,?
CC[n+]1c(/C=C/C=C/N(C(C)=O)c2ccccc2)sc2ccccc21,421*,-266,-385,-21,-431,-341
CCCCN1C(=O)/C(=C/C=C2\SCCN2C)SC1=S,115*,.,i,-14,-205,-186
Nc1cc(C(=O)O)c(N)c2c1C(=O)c1ccccc1C2=O,5,17,51*,43,-9,?
Cc1c(CN2CCCC(C)C2)c(O)n(CCO)c(=O)c1C#N (stereo unspecified),35*,1,3,0,4,-3
Cc1ccc(S(=O)(=O)c2c(C)nn(C(C)(C)C)c2OC(=O)c2ccco2)cc1,-5,15*,-1,0,0,1
CC(=O)Oc1ccc2c(c1)Oc1cc(OC(C)=O)ccc1C21OC(=O)c2ccccc21,+,142*,.,168*,i,15*
SMILES,RTF Ca sens act,LANA-H2A inh,eLon inh,C-LANA FP,Cardiac RTF inh,Keap1-Nrf2 PPI
COCC(=O)N1CCC2CC1c1cc(Cl)ccc12 (stereo unspecified),-5,.,-9,6,-4,-2
CN(C)CCN(Cc1cc2cc3c(cc2[nH]c1=O)OCO3)C(=S)NCC1CCCO1 (stereo unspecified),9,-4,2,0,-13,-5
NC(=O)C1CCCN(Cc2c(C(=O)N3CCc4ccccc4C3)nc3ccc(Cl)cn23)C1 (stereo unspecified),5,99*,5,0,-3,-2
O=C(N=C1SC2CS(=O)(=O)CC2N1c1ccc(F)cc1)C1CC1 (stereo unspecified),-7,16*,2,0,2,-3
C=CCNC(=O)CN1CCN(C(c2ccccc2)c2ccccc2)CC1,-9,7,3,2,-1,-1
O=S(=O)(c1ccc(SCCOc2ccc(F)cc2)nc1)N1CCCC1,-2,.,13,1,0,-2
COC(=O)c1sc(SC)c(-c2ccon2)c1C,-2,-2,13,0,4,0
CCCn1nnc(NC(=O)C(C)C)n1,7,1,10,0,3,0
COc1cc(CN(C)c2ncnc3sccc23)ccc1OC(F)F,-1,16*,-9,0,7,-7
Cc1cccc(NC(=O)CSc2cccc3cccnc23)c1,-1,5,1,0,2,-6
O=C1C=C(N2CCN(c3ccccn3)CC2)C(=O)c2c(O)ccc(O)c21,6,.,13,1,3,-3
Cc1ccc(S(=O)(=O)Oc2ccccc2/C=N/N=C(N)N)cc1,-2,38*,-3,-1,-3,2
CC1(OC(=O)c2cccs2)C(=O)C=C2C=C(c3ccsc3)OC=C2C1=O (stereo unspecified),.,3,.,.,.,.
Cc1ccc(S(=O)(=O)NC2CCCCC2)cc1,-5,45*,-1,3,-7,5
O=c1[nH]c(CO)nc2c1oc1ccccc12,4,4,3,-1,-19,-2
CN(C)/C=N/c1cc(=O)[nH]c(=O)n1CC1CC1,8,2,-3,0,-1,-4
O=C(N=c1ccn(-c2nc3ccccc3nc2NS(=O)(=O)c2ccc(Cl)cc2)cc1)c1ccccc1Cl,.,15*,.,.,.,.
C=CCn1cc(/C=C/c2cc[n+](C)cc2)c2ccccc21,170*,-209,-257,-8,-220,-155
c1coc(CNC2CCCCC2)c1,1,1,-7,1,-3,-3
COc1cccc(CNC(=O)N2CCN(S(=O)(=O)c3ccc(C)cc3)CC2)c1,-3,6,1,0,9,-5
O=C(Cn1c(-c2ccccn2)nc2ccccc21)N/N=C/c1cccnc1,.,2,-2,0,.,-5
